Assay outcomes from PubChem BioAssay.
Rows were chosen to be rich in hits. Some 3.1% of all compounds tested hit in one or more screens of this group.
S-ASM inh – blocks human secretory acid sphingomyelinase. P17405. placental ASM, HMU-PC fluorogenic substrate, 60 min. Potency, µM (series often up to 57.5 µM), inactives show at the highest dose activity change, negative = inhibition, hits mostly inhibitors. actives 0.006% (n = 340,000). AID 504937
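HMU-PC0 cleavage (9 uM final) by human placental ASM, 60 min at 37 °C following 10 min compound exposure at RT; stopped at pH 10, fluorescence Ex 386/Em 447 nm.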
Pin1 inhibitor – human Pin1 inhibition | Pin1 FP peptide displacement, HiFluor488, 10 min | AID 504891 | Potency, µM (series often up to 115 µM), inactives show at the top dose activity, negative = inhibition, usual class: inhibitors | actives 0.009% (n = 390,000); active = well fitted inhibition curve with a large enough effect in the polarisation, with a control signal flat, not every such curve was filed as active; inconclusive = small, poorly fitted or top-dose-only effect, or effect the other way, or a change in a side signal; inactive = no such curve, though single readings can be large or run the other way; the % refers to the polarisation; note: % is set by controls: 0 for no effect and ±100 for the full control effect
Target sequence (Q13526 whole entry, looked up): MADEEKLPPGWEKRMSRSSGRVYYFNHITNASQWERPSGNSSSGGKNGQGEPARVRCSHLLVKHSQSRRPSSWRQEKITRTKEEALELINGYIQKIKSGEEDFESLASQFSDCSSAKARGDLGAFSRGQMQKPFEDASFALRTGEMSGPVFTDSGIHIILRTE
VDR inhibitor – inhibitors of human vitamin D receptor; P11473; VDR-SRC2-3 peptide fluorescence polarization, 2 h; Potency, µM, for inactives: max response, negative = inhibition, hits mostly inhibitors; actives 0.93% (n = 400,000); note: % is set by controls: 0 for no effect and ±100 for the full control effect
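Measured by FP: displacement of SRC2-3 coactivator peptide from VDR by library compounds, following a two-hour ambient incubation.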
TDP1 inh – inhibitors of human tyrosyl-DNA phosphodiesterase TDP1; Q9NUW8; recombinant TDP1, AlphaScreen DNA substrate cleavage; Potency, µM (top dose mostly 130 µM), for inactives: top-dose activity change, negative = inhibition, usual class: inhibitors; actives 0.28% (n = 350,000); note: % is set by controls: 0 for no effect and ±100 for the full control effect; nearly all actives have a fitted effect of over 40% in size
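AlphaScreen read-out: signal falls as enzyme removes the 3' tyrosine-FITC from a 5'-biotinylated DNA oligo (15 nM, 5 min, RT). Enzyme was E. coli-made recombinant Tdp1 at 1 nM, exposed to compound for 15 min beforehand; beads 10 ug/ml, 10 min.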
Tb PFK block – T. brucei PFK enzyme inhibition; T. brucei PFK, ADP-Glo luminescence; AID 485367; O15648; actives 0.17% (n = 330,000); Potency, µM (series often up to 57.5 µM), without a hit: at the top dose activity, negative = inhibition, hits mostly inhibitors;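 note: 0% = uninhibited 1x PFK enzyme wells and -100% = no-enzyme wells; nearly all actives have a fitted effect of over 60% in size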
Target sequence (O15648 whole entry, looked up): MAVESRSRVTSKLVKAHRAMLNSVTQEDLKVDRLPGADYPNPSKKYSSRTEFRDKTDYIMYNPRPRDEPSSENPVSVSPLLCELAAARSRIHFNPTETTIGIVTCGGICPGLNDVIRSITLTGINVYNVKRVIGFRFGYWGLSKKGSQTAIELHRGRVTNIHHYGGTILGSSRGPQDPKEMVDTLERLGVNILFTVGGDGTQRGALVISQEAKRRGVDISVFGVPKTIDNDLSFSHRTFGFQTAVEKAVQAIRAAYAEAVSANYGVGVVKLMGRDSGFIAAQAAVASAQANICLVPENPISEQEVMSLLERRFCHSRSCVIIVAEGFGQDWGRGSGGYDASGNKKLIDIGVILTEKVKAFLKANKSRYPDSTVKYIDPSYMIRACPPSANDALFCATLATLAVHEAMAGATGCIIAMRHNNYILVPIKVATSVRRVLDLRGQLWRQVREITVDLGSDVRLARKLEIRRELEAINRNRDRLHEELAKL
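Luminescent ADP detection (ADP-Glo, two-step: ATP depletion then ADP-to-ATP conversion for luciferase) reported PFK activity after 45 min room-temperature reaction of 1.25 nM enzyme with 0.5 mM F6P and 0.1 mM ATP at pH 8.0.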
PLK1 PBD block – inhibitors of human PLK1 polo-box domain binding | P53350 | Potency, µM, for inactives: max response, negative = inhibition, usual class: inhibitors | actives 2.8% (n = 360,000) | Plk1 PBD binding of FITC phosphopeptide, fluorescence polarization; note: series mostly up to about 57 µM; % is set by controls: 0 for no effect and ±100 for the full control effect; nearly all actives have a fitted effect of over 65% in size
* marks the source's active call; other numbers are inactive results; ? = inconclusive; . = no result shown; [ ] = remark or other dose. Unless noted, calls come from the whole dose curve; as a rule, active = well fitted curve in the direction sought with a large enough effect; inconclusive = small, poorly fitted or top-dose-only effect, or another doubt; inactive = no such curve, though single readings can be large; an effect the other way counts as inactive or inconclusive. Potency is the fitted concentration of half-maximal effect.

SMILES	S-ASM inh	Pin1 inhibitor	VDR inhibitor	TDP1 inh	Tb PFK block	PLK1 PBD block
COc1ccc(-n2ncc(C(=O)NCc3ccc4c(c3)OCO4)c2C2CCN(C(=O)OC(C)(C)C)CC2)cc1	.	?	15%	7%	.	.
CC(=O)N1N=C(c2ccco2)CC1c1cccs1 (stereo unspecified)	2%	-6%	-12%	6%	-9%	-5%
C[C@@H]1Cc2ccccc2N1NC(=O)c1ccc(Cl)c(S(N)=O)c1 (stereo partly specified)	.	.	3%	5%[56.1 µM]	.	.
CCOCc1nnc(NC(=O)CSc2ccccc2)s1	-1%	-6%	6%	-3%	-13%	?
CCn1c(SCC(=O)Nc2cc(C)on2)nc2sc3c(c2c1=O)CCCC3	-2%	17%	4%	.	-1%	-1%
Oc1ccc(COC2CCCC2)c2cccnc12	.	.	.	.	-1%	.
Cc1nnc(SCc2nc(-c3ccc(Cl)cc3)no2)n1-c1ccc(F)cc1	.	-10%	6%	4%	.	.
COc1ccc(-c2nc3ccc(Cl)cc3c(=O)n2Cc2ccccc2)cc1COc1ccc(NC(C)=O)cc1	.	-4%	.	0%	.	.
CCOC(=O)Nc1cccnc1Sc1ccc(Cl)cc1	3%	-5%	-3%	.	.	-26%
CCc1nnc2c3ccccc3nc(N3CCN(c4cc(C)ccc4C)CC3)n12	.	0%	6%	4%	.	.
Cc1csc2nc(CSc3ccc(Cl)cc3)cn12	-7%	?	?	5%	-4%	6.7µM*
O=S(=O)(O)c1cc(O)c2cc(Nc3ccccc3)ccc2c1	335%	?	?	.	.	19µM*
CN1C(=O)CC(=O)N(C)c2cc(S(=O)(=O)N(C)Cc3ccccc3)ccc21	13%	-6%	?	0%	-5%	7.5µM*
CC1(C)CC(=O)C(Sc2ccccc2)=C(O)C1	3%	-2%	-14%	9%	1%	12µM*
O=C(NCCN1C(=O)S/C(=C/c2cccnc2)C1=O)c1cccs1	2%	-1%	-5%	2%	0%	-9%
CC(=O)O[C@]1(C(C)=O)CC[C@H]2C3C=C(Cl)C4=CC(=O)[C@@H]5C[C@H]5[C@]4(C)C3CC[C@@]21C (stereo partly specified)	.	.	.	11%[56.1 µM]	.	.
N#CC1=C2SCN(Cc3ccco3)CN2C(=O)CC1c1c(F)cccc1Cl (stereo unspecified)	-5%	-2%	?	5%	4%	27µM*
O=C(Nc1nnc(-c2ccc3c(c2)CCCC3)o1)c1c(F)cccc1F	0%	.	-6%	7%	?	-19%
CC[C@H](C)[C@H](NC(=O)[C@H](CC(C)C)NC(=O)[C@H](CO)NC(=O)[C@H](CCC(=O)O)NC(=O)[C@H](CC(C)C)NC(=O)[C@H](Cc1ccc(O)cc1)NC(=O)[C@H](CCCCN)NC(=O)[C@H](CCCCN)NC(=O)[C@H](C)NC(=O)[C@H](CO)NC(=O)[C@H](CC(C)C)NC(=O)[C@H](CCC(N)=O)NC(=O)CNC(=O)[C@H](CC(C)C)NC(=O)[C@H](CC(C)C)NC(=O)[C@H](CCCNC(=N)N)NC(=O)[C@H](CO)NC(=O)[C@H](Cc1ccccc1)NC(=O)[C@H](CC(=O)O)NC(=O)[C@H](CO)NC(=O)[C@@H](NC(=O)[C@H](Cc1ccccc1)NC(=O)[C@@H](NC(=O)CNC(=O)[C@H](CC(=O)O)NC(=O)[C@H](C)NC(=O)[C@@H](N)Cc1cnc[nH]1)C(C)C)[C@@H](C)O)C(N)=O	.	.	0%	6%	.	.
Brc1ccc2c(c1)OCCOCCOc1cc(Br)ccc1OCCOCCOCCO2	-13%	-7%	-19%	3%	0%	0%
COC(=O)/C=C\C(C#N)(C#N)N=Cc1ccc(OC)cc1	6%	3%	13µM*	.	.	9.5µM*
COc1ccc(-c2cc3nc(C)c(CCC(=O)N4CCN(c5ccc(F)cc5)CC4)c(C)n3n2)c(OC)c1	.	18%	-10%	9%	.	.
O=C(Nc1cccc(Cl)c1)O/N=C\c1ccncc1	1%	-1%	5%	0%	-11%	9.5µM*
O=Cc1ccc2oc3nc4n(c(=O)c3c(=O)c2c1)CCCS4	-1%	?	7%	10µM*	?	?
Cc1cc(Cn2nnnc2-c2ccncc2)cc(C)c1O	6%	1%	4%	.	4%	38µM*
SMILES	S-ASM inh	Pin1 inhibitor	VDR inhibitor	TDP1 inh	Tb PFK block	PLK1 PBD block
CCCn1c(SCC(=O)Nc2cc(S(=O)(=O)N3CCOCC3)ccc2Cl)n[nH]c1=O	1%	7%	-11%	-4%	0%	-19%
CC(=O)[C@@H]1[C@@H]2C(=O)N(Cc3ccccc3)C(=O)[C@@H]2C2c3ccccc3C=CN21 (stereo partly specified)	3%	?	-4%	4%	6%	19µM*
O=C(O)CSCCc1ccccn1	2%	4%	1%	2%	2%	30µM*
Cc1cc2ccccc2n1CCNC(=O)c1ccc(Br)cc1	.	-8%	-12%	5%	.	.
CCOCCCNC(=O)c1ccc2c(c1)ncn2-c1ccc(C)cc1C	5%	-1%	?	.	6%	19µM*
COc1ccc(CCNc2ncnc3onc(C)c23)c(OC)c1	.	-5%	3%	3%	.	.
CCN(CC)CCC(=O)N1c2ccccc2Sc2ccc(C(F)(F)F)cc21	.	.	28µM*	3%	.	.
CC(=O)c1ccc(NC(=O)c2nc(-c3ccccc3)n(-c3ccccc3Cl)n2)cc1	.	17%	2%	3%	.	.
COc1ccc2nc(NNC(=O)c3cc(=O)c4ccccc4o3)sc2c1	-4%	52%	32µM*	.	5%	-12%
O=C(c1ccccc1)c1coc2ccc(O)c(CN3CCOCC3)c12	1%	-1%	-11%	5%	1%	21µM*
Nc1nc(NCCO)nc(N2CCCCCC2)c1[N+](=O)[O-]	-7%	-6%	-18%	.	2%	2%
CO/N=C(\C(=O)N[C@@H]1C(=O)N2C(C(=O)[O-])=C(C[n+]3cccc4c3CCC4)CS[C@H]12)c1csc(N)n1	.	.	28µM*	.	.	.
CCS(=O)(=O)Nc1ccc(Cc2ccncc2)cc1	6%	4%	-1%	-5%	-6%	30µM*
Cc1ccc(C)c(NC(=O)CCc2nc3cccnc3n2Cc2cccs2)c1	.	9%	-2%	6%	.	.
CC1(C)OC(=O)C2(Cc3ccc(Cl)cc3N3CCCCC32)C(=O)O1 (stereo unspecified)	.	-1%	4%	1%	.	.
O=C(O)c1cc(S(=O)(=O)Nc2ccc3oc(=O)sc3c2)ccc1O	29%	?	79µM*	-12%	-27%	6.7µM*
COCCNC(=O)c1cc(C)ccc1C	1%	-5%	10%	3%	-3%	-14%
O=S(=O)(CCN(CCS(=O)(=O)C(F)(F)F)CC1CCCO1)C(F)(F)F (stereo unspecified)	1%	-4%	?	0%	0%	27µM*
O=[N+]([O-])c1ccccc1-c1ccc(C(=S)N2CCN(c3ccccc3)CC2)o1	-7%	-4%	79µM*	.	-6%	24µM*
O=c1c(-c2ccccc2)coc2cc(O)cc(O)c12	.	.	28µM*	-12%[56.1 µM]	.	.
COc1cccc(OC)c1C(=O)OCC(=O)N(C)c1ccccc1	2%	7%	?	6%	-8%	27µM*
COc1ccc(OC)c(/C(O)=C/C(=O)C(=O)Nc2cc(C)ccc2OC)c1	-1%	3%	9%	2%	5%	-6%
Cc1cc(C)c2nc(N3C(=O)C(O)=C(C(=O)c4ccco4)C3c3cccc(O)c3)sc2c1 (stereo unspecified)	-1%	-22%	79µM*	5%	0%	27µM*
